# Laboratory results reported in the supplement of paper PMC10037445.
# In all, about 2,900 compounds were measured (“NF-kB SEAP reporter activity, fold change vs agonist alone”: median about 0.99, highest 2% from about 2.6 on). The list comes from a sample in which the highest values are over-represented; it also holds similar structures and randomly drawn compounds.
# Key:
# [1] = tested on: RAW-Dual; assay: NF-kB SEAP reporter activity, fold change vs agonist alone; higher = enhanced NF-kB activity
# In short: (§1)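 Cytotoxic wells were those whose IncuCyte confluency was below 70% of agonist controls in both mask sets. The cells were RAW-Dual macrophages at 50,000 cells/well in DMEM on 384-well plates, dosed with 50 nL of library stock by pin tool, stimulated with a PRR agonist 1 h later, and kept at 37 °C, 5% CO2 for 20 hours. IRF and NF-κB reporter activity, as fold change over agonist-alone wells, came from supernatant read by QuantiLuc luminescence and QuantiBlue absorbance, respectively.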
# [2] = tested on: RAW-Dual; assay: NF-kB SEAP reporter activity, fold change vs agonist alone; cytotoxicity flag (confluency mask): not cytotoxic; higher = enhanced NF-kB activity
# In short: as §1
# [3] = tested on: RAW-Dual; assay: NF-kB SEAP reporter activity, fold change vs agonist alone; cytotoxicity flag (confluency mask): cytotoxic (confluency <70% of control); higher = enhanced NF-kB activity
# In short: as §1
# [4] = library stock concentration (final ~1000-fold dilution): 10 mM, cytotoxicity flag (confluency mask): cytotoxic (confluency <70% of control), agonist: Imiquimod (TLR7) […]
# [5] = library stock concentration (final ~1000-fold dilution): 10 mM, cytotoxicity flag (confluency mask): cytotoxic (confluency <70% of control), agonist: MPLA (TLR4) […]
# [6] = agonist: ODN 1826 (TLR9) 0.5 ug/mL
# [7] = agonist: Pam2CSK4 (TLR2/6) 0.1 ug/mL
# [8] = agonist: Pam3CSK4 (TLR2/1) 0.1 ug/mL
# [9] = library stock concentration (final ~1000-fold dilution): 10 mM, cytotoxicity flag (confluency mask): not cytotoxic, agonist: Imiquimod (TLR7) […]
# [10] = library stock concentration (final ~1000-fold dilution): 10 mM, cytotoxicity flag (confluency mask): not cytotoxic, agonist: MPLA (TLR4) […]
smiles,measurement,setting,value
Cl.Cl.Cn1cc(CNCC2CCN(c3ncc(C(=O)NO)cn3)CC2)c2ccccc21,NF-kB SEAP reporter activity,[1]; [4],2.52
same,NF-kB SEAP reporter activity,[1]; [5],2.65
Cl.Cn1cc(C(=O)C2CCc3nc[nH]c3C2)c2ccccc21 (stereo unspecified) (library stock concentration (final ~1000-fold dilution): 10 mM),NF-kB SEAP reporter activity,[2]; agonist: LPS (TLR4) 0.1 ug/mL,1.01
same,NF-kB SEAP reporter activity,[2]; [6],0.67
same,NF-kB SEAP reporter activity,[2]; [7],0.928
same,NF-kB SEAP reporter activity,[2]; [8],0.877
Cl.Cl.Cn1cc(CNCC2CCN(c3ncc(C(=O)NO)cn3)CC2)c2ccccc21 (library stock concentration (final ~1000-fold dilution): 10 mM),NF-kB SEAP reporter activity,[3]; agonist: LPS (TLR4) 0.1 ug/mL,7.01
same,NF-kB SEAP reporter activity,[3]; [6],1.95
same,NF-kB SEAP reporter activity,[3]; [7],1.13
same,NF-kB SEAP reporter activity,[3]; [8],1.93
Cl.Cn1cc(C(=O)C2CCc3nc[nH]c3C2)c2ccccc21 (stereo unspecified),NF-kB SEAP reporter activity,[1]; [9],0.775
same,NF-kB SEAP reporter activity,[1]; [10],0.816
Cn1cc(CC(N)C(=O)O)c2ccccc21 (stereo unspecified),NF-kB SEAP reporter activity,"[1]; library stock concentration (final ~1000-fold dilution): 2 mM, cytotoxicity flag (confluency mask): not cytotoxic, agonist: Imiquimod (TLR7) […]",0.994
same,NF-kB SEAP reporter activity,"[1]; library stock concentration (final ~1000-fold dilution): 2 mM, cytotoxicity flag (confluency mask): not cytotoxic, agonist: MPLA (TLR4) […]",1.05
Cn1cc(CC(N)C(=O)O)c2ccccc21 (stereo unspecified) (library stock concentration (final ~1000-fold dilution): 2 mM),NF-kB SEAP reporter activity,[2]; agonist: LPS (TLR4) 0.1 ug/mL,1.05
same,NF-kB SEAP reporter activity,[2]; [6],1.22
same,NF-kB SEAP reporter activity,[2]; [7],1.19
same,NF-kB SEAP reporter activity,[2]; [8],1.05
COc1ccc(CCC(=O)N(c2nccc3ccccc23)C2CCCNC2)cc1 (stereo unspecified) (library stock concentration (final ~1000-fold dilution): 10 mM),NF-kB SEAP reporter activity,[2]; agonist: LPS (TLR4) 0.1 ug/mL,1.05
same,NF-kB SEAP reporter activity,[2]; [6],0.84
same,NF-kB SEAP reporter activity,[2]; [7],1.09
same,NF-kB SEAP reporter activity,[2]; [8],1.08
COc1ccc(CCC(=O)N(c2nccc3ccccc23)C2CCCNC2)cc1 (stereo unspecified),NF-kB SEAP reporter activity,[1]; [9],1.07
same,NF-kB SEAP reporter activity,[1]; [10],1.29
CS(=O)(=O)c1cccc(CC(NC(=O)c2c(Cl)cc3c(c2Cl)CCN(C(=O)c2ccc4ccoc4c2)C3)C(=O)O)c1 (stereo unspecified) (library stock concentration (final ~1000-fold dilution): 10 mM),NF-kB SEAP reporter activity,[2]; agonist: LPS (TLR4) 0.1 ug/mL,0.994
same,NF-kB SEAP reporter activity,[2]; [6],1
same,NF-kB SEAP reporter activity,[2]; [7],1.03
same,NF-kB SEAP reporter activity,[2]; [8],0.941
CS(=O)(=O)c1cccc(CC(NC(=O)c2c(Cl)cc3c(c2Cl)CCN(C(=O)c2ccc4ccoc4c2)C3)C(=O)O)c1 (stereo unspecified),NF-kB SEAP reporter activity,[1]; [9],0.947
same,NF-kB SEAP reporter activity,[1]; [10],1.04
O=[N+]([O-])c1ccc(S(=O)(=O)N2CCN(c3ccnc4cc(Cl)ccc34)CC2)c([N+](=O)[O-])c1 (library stock concentration (final ~1000-fold dilution): 10 mM),NF-kB SEAP reporter activity,[3]; agonist: LPS (TLR4) 0.1 ug/mL,0.384
same,NF-kB SEAP reporter activity,[3]; [6],0.333
same,NF-kB SEAP reporter activity,[3]; [7],0.229
same,NF-kB SEAP reporter activity,[3]; [8],0.196
O=[N+]([O-])c1ccc(S(=O)(=O)N2CCN(c3ccnc4cc(Cl)ccc34)CC2)c([N+](=O)[O-])c1,NF-kB SEAP reporter activity,[1]; [4],0.787
same,NF-kB SEAP reporter activity,[1]; [5],0.37
O=C(/C=C/c1cccc(S(=O)(=O)Nc2ccccc2)c1)NO (library stock concentration (final ~1000-fold dilution): 10 mM),NF-kB SEAP reporter activity,[3]; agonist: LPS (TLR4) 0.1 ug/mL,5.83
same,NF-kB SEAP reporter activity,[3]; [6],2.3
same,NF-kB SEAP reporter activity,[3]; [7],0.848
same,NF-kB SEAP reporter activity,[3]; [8],1.76
Cn1cc(/C=C/C(=O)c2cccc(F)c2)cc1/C=C/C(=O)NO (library stock concentration (final ~1000-fold dilution): 10 mM),NF-kB SEAP reporter activity,[2]; agonist: LPS (TLR4) 0.1 ug/mL,1.26
same,NF-kB SEAP reporter activity,[2]; [6],0.787
same,NF-kB SEAP reporter activity,[2]; [7],0.605
same,NF-kB SEAP reporter activity,[2]; [8],0.528
O=C(/C=C/c1cccc(S(=O)(=O)Nc2ccccc2)c1)NO,NF-kB SEAP reporter activity,[1]; [4],2.39
same,NF-kB SEAP reporter activity,[1]; [5],2.58
Cn1cc(/C=C/C(=O)c2cccc(F)c2)cc1/C=C/C(=O)NO,NF-kB SEAP reporter activity,[1]; [9],0.803
same,NF-kB SEAP reporter activity,[1]; [10],1.06
COc1cccc(NC(=O)/C=C/c2ccc(Cl)cc2)c1 (library stock concentration (final ~1000-fold dilution): 10 mM),NF-kB SEAP reporter activity,[2]; agonist: LPS (TLR4) 0.1 ug/mL,1.18
same,NF-kB SEAP reporter activity,[2]; [6],0.828
same,NF-kB SEAP reporter activity,[2]; [7],0.682
same,NF-kB SEAP reporter activity,[2]; [8],0.711
COc1cccc(NC(=O)/C=C/c2ccc(Cl)cc2)c1,NF-kB SEAP reporter activity,[1]; [9],1.02
same,NF-kB SEAP reporter activity,[1]; [10],1.04
CC(=O)Oc1cc2c(s1)CCN(C(C(=O)C1CC1)c1ccccc1F)C2.Cl (stereo unspecified),NF-kB SEAP reporter activity,[1]; [10],0.869
CC(=O)Oc1cc2c(s1)CCN(C(C(=O)C1CC1)c1ccccc1F)C2.Cl (stereo unspecified) (library stock concentration (final ~1000-fold dilution): 10 mM),NF-kB SEAP reporter activity,[2]; agonist: LPS (TLR4) 0.1 ug/mL,0.766
same,NF-kB SEAP reporter activity,[2]; [6],0.821
same,NF-kB SEAP reporter activity,[2]; [7],0.958
same,NF-kB SEAP reporter activity,[2]; [8],0.688
C=CC(=O)N1CC/C(=C\c2ccc(F)c([N+](=O)[O-])c2)C(=O)/C(=C/c2ccc(F)c([N+](=O)[O-])c2)C1,NF-kB SEAP reporter activity,[1]; [9],0.151
same,NF-kB SEAP reporter activity,[1]; [10],0.267
C=CC(=O)N1CC/C(=C\c2ccc(F)c([N+](=O)[O-])c2)C(=O)/C(=C/c2ccc(F)c([N+](=O)[O-])c2)C1 (library stock concentration (final ~1000-fold dilution): 10 mM),NF-kB SEAP reporter activity,[2]; agonist: LPS (TLR4) 0.1 ug/mL,0.222
same,NF-kB SEAP reporter activity,[2]; [6],0.198
same,NF-kB SEAP reporter activity,[2]; [7],0.0699
same,NF-kB SEAP reporter activity,[2]; [8],0.144
CC1CNC(=O)c2cnn3ccc(nc23)NC(C)c2cc(F)ccc2O1 (stereo unspecified),NF-kB SEAP reporter activity,[1]; [9],0.753
same,NF-kB SEAP reporter activity,[1]; [10],0.916
CC1CNC(=O)c2cnn3ccc(nc23)NC(C)c2cc(F)ccc2O1 (stereo unspecified) (library stock concentration (final ~1000-fold dilution): 10 mM),NF-kB SEAP reporter activity,[2]; agonist: LPS (TLR4) 0.1 ug/mL,1.58
same,NF-kB SEAP reporter activity,[2]; [6],0.9
same,NF-kB SEAP reporter activity,[2]; [7],0.5
same,NF-kB SEAP reporter activity,[2]; [8],0.422
N#CCNC(=O)c1ccc(-c2ccnc(Nc3ccc(N4CCOCC4)cc3)n2)cc1 (library stock concentration (final ~1000-fold dilution): 10 mM),NF-kB SEAP reporter activity,[2]; agonist: LPS (TLR4) 0.1 ug/mL,0.233
same,NF-kB SEAP reporter activity,[2]; [6],1.01
same,NF-kB SEAP reporter activity,[2]; [7],0.233
same,NF-kB SEAP reporter activity,[2]; [8],1.08
N#Cc1cc(-c2ccnc(Nc3ccc(N4CCOCC4)cc3)n2)ccc1OC1CCOCC1 (library stock concentration (final ~1000-fold dilution): 10 mM),NF-kB SEAP reporter activity,[2]; agonist: LPS (TLR4) 0.1 ug/mL,0.526
same,NF-kB SEAP reporter activity,[2]; [6],1.39
same,NF-kB SEAP reporter activity,[2]; [7],0.463
same,NF-kB SEAP reporter activity,[2]; [8],3.66
O=C(Nc1ccc(-c2ccnc(Nc3ccc(N4CCOCC4)cc3)n2)cc1)C1CCCN1 (stereo unspecified) (library stock concentration (final ~1000-fold dilution): 10 mM),NF-kB SEAP reporter activity,[2]; agonist: LPS (TLR4) 0.1 ug/mL,1.86
same,NF-kB SEAP reporter activity,[2]; [6],0.272
same,NF-kB SEAP reporter activity,[2]; [7],1.05
same,NF-kB SEAP reporter activity,[2]; [8],1.67
N#CCNC(=O)c1ccc(-c2ccnc(Nc3ccc(N4CCOCC4)cc3)n2)cc1,NF-kB SEAP reporter activity,[1]; [9],1.02
same,NF-kB SEAP reporter activity,[1]; [10],0.925
O=C(Nc1ccc(-c2ccnc(Nc3ccc(N4CCOCC4)cc3)n2)cc1)C1CCCN1 (stereo unspecified),NF-kB SEAP reporter activity,[1]; [9],1.6
same,NF-kB SEAP reporter activity,[1]; [10],2.46
N#Cc1cc(-c2ccnc(Nc3ccc(N4CCOCC4)cc3)n2)ccc1OC1CCOCC1,NF-kB SEAP reporter activity,[1]; [9],1.85
same,NF-kB SEAP reporter activity,[1]; [10],2.02
CN1CCN(CC(=O)N2c3ccccc3C(=O)Nc3cccnc32)CC1.Cl.Cl (library stock concentration (final ~1000-fold dilution): 10 mM water),NF-kB SEAP reporter activity,[2]; agonist: LPS (TLR4) 0.1 ug/mL,1.25
same,NF-kB SEAP reporter activity,[2]; [6],1.15
same,NF-kB SEAP reporter activity,[2]; [7],1.16
same,NF-kB SEAP reporter activity,[2]; [8],1.06
CN1CCN(CC(=O)N2c3ccccc3C(=O)Nc3cccnc32)CC1.Cl.Cl,NF-kB SEAP reporter activity,"[1]; library stock concentration (final ~1000-fold dilution): 10 mM water, cytotoxicity flag (confluency mask): not cytotoxic, agonist: Imiquimod (TLR7) […]",0.949
same,NF-kB SEAP reporter activity,"[1]; library stock concentration (final ~1000-fold dilution): 10 mM water, cytotoxicity flag (confluency mask): not cytotoxic, agonist: MPLA (TLR4) […]",1.01
Cl.O=S(=O)(c1cccc2c(I)cccc12)N1CCCNCC1 (library stock concentration (final ~1000-fold dilution): 10 mM),NF-kB SEAP reporter activity,[2]; agonist: LPS (TLR4) 0.1 ug/mL,0.746
same,NF-kB SEAP reporter activity,[2]; [6],0.722
same,NF-kB SEAP reporter activity,[2]; [7],0.626
same,NF-kB SEAP reporter activity,[2]; [8],0.568
Cl.O=S(=O)(c1cccc2c(I)cccc12)N1CCCNCC1,NF-kB SEAP reporter activity,[1]; [9],0.797
same,NF-kB SEAP reporter activity,[1]; [10],1.12
